Broadly, the AC50 is the concentration at which the activity in the assay is half-maximal.

Active and inactive are the calls of the source. The calls were made as follows: active = hit-call score of the fitted dose curve at least 0.9, where 1 is the maximum; inactive = score below 0.9.

The target of the assay is Paired box protein Pax-6 (Homo sapiens) (UniProt P26367). As to the kind of experiment: ATG_Pax6_CIS: Attagene CIS-FACTORIAL HepG2 Assay for human Paired Box 6 (PAX6) (AID 2282956). Particulars: HepG2 CIS-FACTORIAL PAX6 reporter transcription, RNA readout; actives raise or lower the signal. The method, then: ATG_CIS is a cell-based, multiplexed-readout assay that uses HepG2, a human liver cell line, with measurements taken at 24 hours after chemical dosing in a 24-well plate.ATG_Pax6_CIS is one of 52 assay component(s) measured or calculated from the ATG_CIS assay. It is designed to make measurements of mRNA induction, a form of inducible reporter, as detected with fluorescence intensity signals by Reverse transcription polymerase chain reaction (RT-PCR) and Capillary electrophoresis technology.Data from the assay component ATG_Pax6_CIS was analyzed into 1 assay endpoint. This assay endpoint, ATG_Pax6_CIS, was analyzed with bidirectional fitting relative to DMSO as the negative control and baseline of activity. Using a type of inducible reporter, measures of mRNA for gain or loss-of-signal activity can be used to understand the reporter gene at the transcription factor-level as they relate to the gene PAX6. Furthermore, this assay endpoint can be referred to as a primary readout, because this assay has produced multiple assay endpoints where this one serves a reporter gene function. To generalize the intended target to other relatable targets, this assay endpoint is annotated to the dna binding intended target family, where the subfamily is paired box protein.
Chain of Paired box protein Pax-6 (Homo sapiens) (P26367 whole entry, looked up): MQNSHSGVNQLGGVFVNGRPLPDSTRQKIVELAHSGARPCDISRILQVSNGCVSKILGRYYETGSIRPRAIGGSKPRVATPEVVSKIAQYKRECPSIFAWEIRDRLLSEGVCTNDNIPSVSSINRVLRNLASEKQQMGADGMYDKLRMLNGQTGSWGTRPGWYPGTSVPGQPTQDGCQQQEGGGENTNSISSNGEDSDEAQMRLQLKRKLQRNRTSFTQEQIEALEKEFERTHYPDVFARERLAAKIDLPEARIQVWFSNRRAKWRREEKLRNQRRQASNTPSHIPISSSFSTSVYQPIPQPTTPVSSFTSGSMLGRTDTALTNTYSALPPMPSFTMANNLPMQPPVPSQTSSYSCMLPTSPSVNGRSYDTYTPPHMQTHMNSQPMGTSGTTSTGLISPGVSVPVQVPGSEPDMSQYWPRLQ
Human liver HepG2 cells are transiently transfected with multiple reporter transcription units (MRTUs) in 6-well plates using FuGene 6 reagent (Roche; 3 ml FuGene/1 mg DNA). The MRTU constructs are regulated by a cis-regulating element (promoter). […] A major difference between the CIS and TRANS system is that in CIS activities of endogenous TFs are measured, whereas the TRANS assay evaluates changes in activities of exogenous, chimeric NR-Gal4 proteins. […] At the end of 24 hour incubation, total RNA was isolated using TriZol reagent (Invitrogen). The isolated RNA is then reverse-transcribed using oligo(dT) primer and Mo-MLV reverse transcriptase (Invitrogen) with DNAse I (Ambion) treatment for 30 min. The one-tenth of the produced cDNA was amplified by PCR using Taq DNA polymerase (Invitrogen) and two reporter sequence-specific primers. The PCR products were fluorescently labeled by primer extension with 6-arboxyfluorescein (6-FAM) 5'-labeled reporter sequence-specific primer (2 min at 95 C, 20 s at 68 C and 10 min at 72 C) and these products were digested with 5U of HpaI (New England Biolabs) for 2h at 37 C. The fragments were purified using Qiaquick PCR columns (Qiagen), analyzed on an ABI 3130xL genetic analyzer (Applied Biosystems) with peak positions identified by using a set of X-rhodamine (ROX)-labeled MapMarker1000 molecular weight standards (BioVentures). The raw capillary electrophoresis data was processed using Attagraph software (Attagene).
Turning to `COc1ccccc1[N+](=O)[O-]`, the compound was classed as inactive.

Take `CCOC(=O)COC(=O)c1cc(Oc2ccc(C(F)(F)F)cc2Cl)ccc1[N+](=O)[O-]`: the outcome was inactive.

With `COC(=O)Nc1ccc(Cl)c(Cl)c1`, the outcome was inactive.

On to `CCCCSCCCC`, for which the outcome was inactive.

Regarding `CCN(CCC#N)c1ccc(N=Nc2ccc([N+](=O)[O-])cc2)cc1`, the call was inactive.

For the compound `O=C(O)c1cc(C(=O)O)cc([N+](=O)[O-])c1`, the call was inactive.

`CCCCCCCCc1ccc(S(=O)(=O)O)cc1`: the AC50 is 19.7 µM (active).

With `Nc1ccc(N)c2c1C(=O)c1ccccc1C2=O`, the outcome was inactive.

Take `C[Si]1(C)O[Si](C)(C)O[Si](C)(C)O1`: the compound was called inactive.

For the compound `Cc1occc(=O)c1OC(=O)C(C)C`, the compound was classed as inactive.

For `CC(C)(CO)[C@@H](O)C(=O)NCCC(=O)O`, the outcome was inactive.

`N#Cc1ccc(CC(=O)c2cccc(C(F)(F)F)c2)cc1`: the outcome was inactive.

Take `Cc1ccc(S(N)(=O)=O)cc1`: the result was inactive.

For `IC(I)I`, the compound was called inactive.

Take `Cc1ccc(OC(=O)c2ccccc2O)cc1`: the compound was called inactive.

As for `CC(CN=Cc1ccccc1O)N=Cc1ccccc1O` (stereo not given), the result was inactive.

`Cc1[nH]c(=O)c(C#N)cc1-c1ccncc1`: the call was inactive.

`O=c1c(O)c(-c2ccc(O)cc2)oc2cc(O)cc(O)c12`: the compound was called inactive.

As for `COS(=O)(=O)O`, the compound was classed as inactive.

On to `c1ccc2cc(Nc3ccc(Nc4ccc5ccccc5c4)cc3)ccc2c1`, for which the compound was called inactive.

On to `COC(C)(C)CC(C)=O`, for which the call was inactive.

With `CC1(C)CCC[C@]2(C)[C@H]3CCO[C@]3(C)CC[C@@H]12`, the call was inactive.

Take `CC(C)(N=C=O)c1cccc(C(C)(C)N=C=O)c1`: the outcome was inactive.

Regarding `NCc1ccco1`, the call was inactive.

As for `O=[N+]([O-])c1ccc(O)cc1C(F)(F)F`, the compound was classed as inactive.

As to `C=Cc1ccc(C(C)(C)C)cc1`, the compound was classed as inactive.

On to `CCCOC(=O)c1c(Cl)c(Cl)c(Cl)c(Cl)c1C(=O)OCCC`, for which the compound was called inactive.

For the compound `CC[N+](C)(CC)CC`, the call was inactive.

Consider `CC1CCC(C(C)C)C(O)C1` (stereo not given), for which the call was inactive.

For `CC=Cc1ccc(OCC)c(O)c1`, the compound was classed as inactive.

Turning to `C=CC(=O)OCCCC`, the result was inactive.

Consider `COc1ccc(N)c([N+](=O)[O-])c1`, for which the compound was called inactive.

As for `COc1ccc(N=Nc2cc(C)c(N=Nc3ccc(S(=O)(=O)O)cc3)cc2OC)cc1`, the AC50 is 100 µM (active).

In the case of `CCCC(C)C(O)CC` (stereo not given), the compound was called inactive.

As for `CCOC(=O)CCc1ccccc1`, the call was inactive.

For the compound `CCCCCC(=O)CC`, the result was inactive.

Take `CCCCCCCC(=O)OCCCCCC`: the outcome was inactive.

Consider `N#Cc1cscn1`, for which the result was inactive.

Consider `COC(=O)c1ccc(OC)cc1`, for which the outcome was inactive.

For `CCc1ccc(O)cc1`, the result was inactive.
